From PubChem BioAssay AID651622 (National Center for Advancing Translational Sciences (NCATS), 2012)
Values without a mark were called inactive.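 How the source made its calls: active means inhibition of the USP46/UAF1 deubiquitinase of at least 60% at 114 µM in the gel test; inconclusive means inhibition from 30% up to under 60%; inactive means inhibition below 30%.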

What follows are compounds tested against Ubiquitin carboxyl-terminal hydrolase 46 (Homo sapiens) + WD repeat-containing protein 48 (Homo sapiens) (UniProt P62068+Q8TAF3) (assay: Inhibitors of USP1/UAF1: SAR in USP46/UAF1 diubiquitin SDS-PAGE gel assay). Conditions: USP46/UAF1 K63 diubiquitin cleavage; series mostly up to 114 µM; inhibition: at the top concentration.
Chain of Ubiquitin carboxyl-terminal hydrolase 46 (Homo sapiens) + WD repeat-containing protein 48 (Homo sapiens) (P62068 whole entry, looked up): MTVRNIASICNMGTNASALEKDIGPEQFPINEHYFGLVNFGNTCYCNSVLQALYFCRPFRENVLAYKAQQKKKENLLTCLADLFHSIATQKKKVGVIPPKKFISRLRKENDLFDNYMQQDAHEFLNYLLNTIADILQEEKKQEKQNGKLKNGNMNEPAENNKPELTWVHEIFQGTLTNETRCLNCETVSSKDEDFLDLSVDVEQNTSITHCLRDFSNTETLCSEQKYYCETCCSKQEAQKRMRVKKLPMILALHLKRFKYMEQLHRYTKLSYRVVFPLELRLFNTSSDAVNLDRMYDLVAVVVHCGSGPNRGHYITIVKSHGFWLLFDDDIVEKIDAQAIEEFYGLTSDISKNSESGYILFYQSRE
Chain of Ubiquitin carboxyl-terminal hydrolase 46 (Homo sapiens) + WD repeat-containing protein 48 (Homo sapiens) (Q8TAF3 whole entry, looked up): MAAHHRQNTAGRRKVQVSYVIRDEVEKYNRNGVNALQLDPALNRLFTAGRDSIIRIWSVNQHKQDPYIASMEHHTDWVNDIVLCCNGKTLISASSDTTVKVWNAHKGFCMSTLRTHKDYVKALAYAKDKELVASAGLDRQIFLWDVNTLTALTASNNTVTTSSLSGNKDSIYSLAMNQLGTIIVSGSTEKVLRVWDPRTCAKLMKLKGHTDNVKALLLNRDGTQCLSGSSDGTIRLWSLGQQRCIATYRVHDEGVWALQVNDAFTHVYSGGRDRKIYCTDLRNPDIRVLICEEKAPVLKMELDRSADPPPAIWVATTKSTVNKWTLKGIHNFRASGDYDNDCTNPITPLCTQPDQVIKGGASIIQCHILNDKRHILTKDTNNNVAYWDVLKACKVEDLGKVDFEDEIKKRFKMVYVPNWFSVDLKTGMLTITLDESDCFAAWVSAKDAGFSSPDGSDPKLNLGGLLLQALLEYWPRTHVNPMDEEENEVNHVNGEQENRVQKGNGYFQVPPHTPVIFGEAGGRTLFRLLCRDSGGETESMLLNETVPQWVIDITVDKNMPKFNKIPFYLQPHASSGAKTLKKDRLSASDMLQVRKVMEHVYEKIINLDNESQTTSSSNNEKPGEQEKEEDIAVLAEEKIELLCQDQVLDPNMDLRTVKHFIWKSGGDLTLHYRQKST
Text: Deubiquitinating enzymes (DUBs) are a class of enzymes that can cleave isopeptide bond formed between the C-terminal carboxylate of ubiquitin and a lysine side-chain amino group on the target protein. Among them, ubiquitin specific proteases (USPs) constitute the largest DUB family. Human USPs are emerging as promising targets for pharmacological intervention because of their connection to a number of human diseases, including prostate, colon and breast cancer (1, 2), pediatric acute lymphoblastic leukemia (3), and familial cylindromatosis (4). The advantage of inhibiting USPs lies in the potential specificity of therapeutic intervention that can lead to better efficacy and reduce nonspecific side effects. In a collaboration between the University of Delaware and the NIH Chemical Genomics Center, a high-throughput screen assay was developed to screen for USP1/UAF1 inhibitors (5). […]
The inhibition assay contains 100 nM USP46/UAF1, 2 microM K63 linked diubiquitin, and inhibitors at varied concentrations (0.08 microM - 114 microM). […] The intensity of the individual diubiquitin and monoubiquitin band was quantified using Quantity One 4.3.1 (Biorad, Hercules, CA). The percentage of the conversion was determined and used to calculate the reaction rate. […]

Compound | inhibition [%]
Cc1cnc(-c2ccccc2C(C)C)nc1NCc1ccc(-n2ccnn2)cc1 | 9
